Data published in PubChem BioAssay (Tox21).
“And” between values parts separate entries of the source, which are not always exact repeats. Identical values can stand only once. Records with an inconclusive call do not appear. Some compounds were tested as several samples or in several runs, with calls that do not always agree. The source made the active and inactive calls. Unless noted, the call rests on the fitted dose curve; in most records, active means well fitted curve in the direction sought with a large enough effect in the repeat runs; inconclusive means weak or mixed curves; inactive means no such curve, though single readings can be large; an effect the other way counts as inactive or inconclusive.

Experiments:
[1] = qHTS assay to identify small molecule agonists of the hypoxia (HIF-1) signaling pathway - cell viability counter screen (AID 1224844; calls by dose curve; further: nearly all actives have a fitted effect of over 50% in size)
Method in brief: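 Viability counter screen: HRE-bla ME-180 cells plated 5 hrs before compound addition, treated 17 hrs at 37C and 5% CO2, then CellTiter-Glo added after the FRET reporter read; luminescence after 30 min.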

[2] = qHTS assay to identify small molecule agonists of the hypoxia (HIF-1) signaling pathway (AID 1224846; active means well fitted activation curve with a large enough effect in the signal ratio in the repeat runs, not every such curve was filed as active; the % refers to the signal ratio)
Method in brief: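 Agonist mode reporter screen. ME-180 cells stably expressing bla under HRE control received test compounds in DMSO for 17 hrs (37C, 5% CO2), and beta-lactamase activity was then detected with the CCF4-AM FRET substrate.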

[3] = qHTS assay to identify small molecule agonists of H2AX - cell viability counter screen (AID 1224847; calls by dose curve; further: top concentration of the series differs between compounds; nearly all actives have a fitted effect of over 30% in size)
Method in brief: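 For this counter screen, overnight-attached CHO-K1 cells received test compounds (15 concentrations, 0.76% DMSO final); 3 hr later at 37C, CellTiter-Glo reagent was added and luminescence recorded after 30 min at room temperature.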

[4] = qHTS RealTime-Glo MT Cell Viability Assay in HepG2 cells - 24 hour (AID 1224867); further: nearly all actives have a fitted effect of over 50% in size
Method in brief: (§1)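 Viability was tracked continuously by NanoLuc luminescence from prosubstrate reduced by living HepG2 cells, at successive time points over 40 h of compound exposure. Cells with reagent were preincubated 5 h at 37 °C before compound addition.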

[5] = A CellTox Green Cytotoxicity Assay to monitor cytotoxicity in HEK293 cells - 0 hour (AID 1224869); further: nearly all actives have a fitted effect of over 50% in size; further: potency means the concentration at half of the fitted maximal effect
Method in brief: (§2)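 Dead-cell fluorescence measured kinetically: asymmetric cyanine dye, HEK293, 600 cells/well, 5 h settle, 23 nL cpd/DMSO, 37 C, reads 0–40 h every 8 h.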

[6] = qHTS RealTime-Glo MT Cell Viability Assay in HepG2 cells - 40 hour (AID 1224870); further: nearly all actives have a fitted effect of over 50% in size
Method in brief: (§3)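 HepG2 cells mixed with RealTime-Glo MT reagents (NanoLuc plus cell-permeant prosubstrate) were seeded at 600 cells/well, incubated 5 h at 37 C/5% CO2, then pinned with compounds in DMSO; nonlytic luminescence tracked viability during 40 h treatment.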

[7] = A CellTox Green Cytotoxicity Assay to monitor cytotoxicity in HEK293 cells - 40 hour (AID 1224871); further: nearly all actives have a fitted effect of over 45% in size
Method in brief: as §2

[8] = qHTS RealTime-Glo MT Cell Viability Assay in HEK293 cells - 16 hour (AID 1224872)
Method in brief: (§4)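 Viability tracked continuously by luminescence as live cells reduce a prosubstrate for NanoLuc; HEK293 cells preincubated 5 h, compound-treated at 37 C, and read at 0, 8, 16, 24, 32 and 40 h.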

[9] = qHTS RealTime-Glo MT Cell Viability Assay in HEK293 cells - 40 hour (AID 1224874); details: RealTime-Glo luminescence; max response: stronger effect = lower value; further: nearly all actives have a fitted effect of over 50% in size; further: potency means the concentration at half of the fitted maximal effect
Method in brief: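 600 HEK293 cells per well, dispensed already mixed with RealTime-Glo MT reagents. Compound dosing came 5 h later. The same wells were read for luminescence at 0, 8, 16, 24, 32 and 40 h of exposure at 37 C.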

[10] = A CellTox Green Cytotoxicity Assay to monitor cytotoxicity in HEK293 cells - 24 hour (AID 1224875); further: nearly all actives have a fitted effect of over 45% in size
Method in brief: as §2

[11] = A CellTox Green Cytotoxicity Assay to monitor cytotoxicity in HepG2 cells - 16 hour (AID 1224876); further: nearly all actives have a fitted effect of over 45% in size; further: potency means the concentration at half of the fitted maximal effect
Method in brief: (§5)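 First, HepG2 cells (600/well) mixed with reagent were plated; second, after 5 h at 37 C they received compounds via pintool; third, fluorescence was measured at 0 h through 40 h at 8 h intervals.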

[12] = qHTS RealTime-Glo MT Cell Viability Assay in HepG2 cells - 32 hour (AID 1224877); further: nearly all actives have a fitted effect of over 55% in size
Method in brief: as §1

[13] = A CellTox Green Cytotoxicity Assay to monitor cytotoxicity in HepG2 cells - 24 hour (AID 1224878); further: nearly all actives have a fitted effect of over 45% in size; further: potency means the concentration at half of the fitted maximal effect
Method in brief: as §5

[14] = A CellTox Green Cytotoxicity Assay to monitor cytotoxicity in HepG2 cells - 40 hour (AID 1224879); further: nearly all actives have a fitted effect of over 40% in size; further: potency means the concentration at half of the fitted maximal effect
Method in brief: as §5

[15] = qHTS assay to identify small molecule agonists of H2AX (AID 1224845; active means well fitted activation curve with a large enough effect in the signal ratio in the repeat runs, not every such curve was filed as active; the % refers to the signal ratio; further: potency means the concentration at half of the fitted maximal effect)
Method in brief: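 Wild-type CHO-K1 cells plated overnight, then exposed 3 hr at 37C to compounds at 15 concentrations (0.76% DMSO). Lysed, then HTRF anti-pH2AX(S139)-cryptate/anti-H2AX-d2 detection after 24 hr at room temperature; emissions 665 and 620 nm.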

[16] = qHTS assay to identify small molecule antagonists of the estrogen related receptor (ERR) signaling pathway from Tox21 library (AID 1224848); further: nearly all actives have a fitted effect of over 50% in size; further: potency means the concentration at half of the fitted maximal effect
Method in brief: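 First, 2,000 ERR cells per well were plated and held 6 h at 37 C/5% CO2. Next, compounds in DMSO were pinned in and left 18 h at 37 C. Finally, ONE-Glo was added and luminescence read after 30 min at room temperature.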

[17] = qHTS RealTime-Glo MT Cell Viability Assay in HEK293 cells - 32 hour (AID 1224868); further: nearly all actives have a fitted effect of over 50% in size; further: potency means the concentration at half of the fitted maximal effect
Method in brief: as §4

[18] = qHTS RealTime-Glo MT Cell Viability Assay in HepG2 cells - 8 hour (AID 1224873); further: nearly all actives have a fitted effect of over 55% in size
Method in brief: as §3

[19] = qHTS assay to identify small molecule agonists of the estrogen related receptor (ERR) signaling pathway from Tox21 library (AID 1224849; calls by dose curve; further: nearly all actives have a fitted effect of over 15% in size); details: ERR reporter cell line, ONE-Glo luciferase, 18 h; at 92.4 µM (top of the series)
Method in brief: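 Quantitative HTS in agonist format: NTP ERR cell line, compounds transferred in DMSO after 6 h plating, 18 h incubation at 37 C, ONE-Glo luminescence endpoint.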
On the % scale 0 is the no-effect control and ±100 the full control effect.

CNC(=O)Oc1cccc2ccccc12
inactive: Potency [1] | outcome [2] | Potency [3] | outcome [4] | Potency [5] | outcome [6] | Potency [7] | outcome [8] | max response [9] -29.1% and -20.7% and -13.7% | Potency [10] | Potency [11] | outcome [12] | Potency [13] | Potency [14]

O=C(O)C(Br)Br
inactive: Potency [1] | Potency [15] | outcome [2] | Potency [3] | outcome [4] | Potency [5] | outcome [6] | Potency [7] | outcome [8] | max response [9] -0.855% and 1.09% | Potency [10] | Potency [11] | outcome [12] | Potency [13] | Potency [14]

C=C(C)C(=O)OCC(CC)CCCC (stereo not given)
24.8 µM (active) and inactive: Potency [16]
inactive: Potency [1] | outcome [2] | Potency [3] | outcome [4] | Potency [17] | Potency [5] | outcome [6] | Potency [7] | outcome [8] | outcome [18] | max response [9] 1.51% | Potency [10] | Potency [11] | outcome [12] | Potency [13] | Potency [14]

N#CN=C(N)N
inactive: Potency [1] | outcome [2] | Potency [3] | outcome [4] | Potency [17] | Potency [5] | outcome [6] | Potency [7] | outcome [8] | max response [9] 1.89% and 5.69% | Potency [10] | Potency [11] | outcome [12] | Potency [13] | Potency [14]

Oc1ccc(Cl)cc1
inactive: Potency [1] | outcome [2] | Potency [3] | outcome [4] | Potency [5] | outcome [6] | Potency [7] | outcome [8] | outcome [18] | max response [9] 3.34% and 1.68% and 3.82% | Potency [10] | Potency [11] | outcome [12] | Potency [13] | Potency [14]

CN(C)NC(=O)CCC(=O)O
inactive: Potency [1] | outcome [2] | Potency [3] | Potency [16] | outcome [4] | Potency [17] | Potency [5] | outcome [6] | Potency [7] | outcome [8] | outcome [18] | max response [9] 2.52% and 2.58% | Potency [10] | outcome [12] | Potency [13] | Potency [14]

COc1cc(-c2ccc(N)c(OC)c2)ccc1N
inactive: Potency [1] | outcome [2] | Potency [3] | outcome [4] | Potency [5] | outcome [6] | Potency [7] | outcome [8] | max response [9] -23.4% and -26.2% | Potency [10] | outcome [12] | Potency [13] | Potency [14]
active: Potency [9] 37.1 µM
inactive and 46.3 µM (active): Potency [16]
inactive and 37.1 µM (active): Potency [17]

COP(=S)(OC)Oc1ccc(SC)c(C)c1
inactive: Potency [1] | outcome [2] | Potency [3] | outcome [4] | Potency [17] | Potency [5] | outcome [6] | Potency [7] | outcome [8] | max response [9] -4.14% and -8.35% and 5.42% | Potency [10] | outcome [12] | Potency [13] | Potency [14]

O=C(O)c1cc(Oc2ccc(C(F)(F)F)cc2Cl)ccc1[N+](=O)[O-]
inactive: Potency [1] | outcome [2] | Potency [3] | Potency [16] | outcome [4] | Potency [5] | outcome [6] | Potency [7] | outcome [8] | max response [9] 3.72% [middle of 4 runs] | Potency [10] | Potency [11] | outcome [12] | Potency [13] | Potency [14]

ClCCOCCCl
inactive: Potency [1] | Potency [15] | outcome [2] | Potency [3] | outcome [4] | Potency [5] | outcome [6] | Potency [7] | outcome [8] | max response [9] -3.17% and -5.17% | Potency [10] | outcome [12] | Potency [13] | Potency [14]

Nc1cccc(Cl)c1
inactive and 21.9 µM (active): Potency [17]
inactive: Potency [1] | outcome [2] | Potency [3] | Potency [16] | outcome [4] | Potency [5] | outcome [6] | Potency [7] | outcome [8] | outcome [18] | max response [9] 0.922% | Potency [10] | Potency [11] | outcome [12] | Potency [13] | Potency [14]
active: Potency [9] 21.9 µM

CNCC(O)c1ccc(O)cc1 (stereo not given)
inactive: Potency [1] | outcome [2] | Potency [3] | Potency [16] | outcome [4] | Potency [17] | Potency [5] | outcome [6] | Potency [7] | outcome [8] | outcome [18] | max response [9] 4.3% and -3.08% | Potency [10] | Potency [11] | outcome [12] | Potency [13] | Potency [14]

CN(C)CCC#N
inactive: Potency [1] | outcome [2] | Potency [3] | outcome [4] | Potency [5] | outcome [6] | Potency [7] | outcome [8] | outcome [18] | max response [9] 6.53% and 12.6% | Potency [10] | Potency [11] | outcome [12] | Potency [13] | Potency [14]

Cc1cccc(N)c1
inactive: Potency [1] | Potency [15] | Potency [3] | Potency [16] | outcome [4] | Potency [5] | outcome [6] | Potency [7] | outcome [8] | outcome [18] | max response [9] 6.61% and 3.01% | Potency [10] | outcome [12] | Potency [13] | Potency [14]

O=C(O)CCCc1ccc(N(CCCl)CCCl)cc1
active: Potency [15] 56.9 µM
inactive: Potency [1] | outcome [2] | Potency [3] | outcome [4] | Potency [5] | outcome [6] | Potency [7] | outcome [8] | Potency [10] | Potency [11] | outcome [12] | Potency [13] | Potency [14]

COc1nc(NC(C)C)nc(NC(C)C)n1
inactive: Potency [1] | outcome [2] | Potency [3] | Potency [16] | activity change, positive = activation [19] 1.12% and 6.24% | outcome [4] | Potency [5] | outcome [6] | Potency [7] | outcome [8] | max response [9] -0.66% and 0.377% | Potency [10] | outcome [12] | Potency [13] | Potency [14]

[N-]=[N+]=CC(=O)OC[C@H](N)C(=O)O
43.6 µM (active) and inactive: Potency [14]
27.5 µM (active) and inactive: Potency [11]
24.5 µM (active) and inactive: Potency [13]
38.9 µM (active) and inactive: Potency [5]
inactive: Potency [1] | Potency [3] | Potency [16] | outcome [4] | Potency [17] | outcome [6] | Potency [7] | outcome [8] | max response [9] 8.97% and 11.4% | Potency [10] | outcome [12]
